We go through 38 compounds from PubChem BioAssay (NCATS).

Records with an inconclusive call do not appear. Calls of active or inactive are those of the source. Calls come from the whole dose curve; as a rule, active = well fitted cell-killing curve with a large enough effect; inconclusive = small, poorly fitted or top-dose-only effect; inactive = flat fitted curve, though single readings scatter.

One assay can be described thus: Cell Viability - LYMP2-026 (AID 989).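 Note: cells exposed to compound for 24 h at 37 °C; % is set by controls: 0 for no effect and ±100 for the full control effect; nearly all actives have a fitted effect of over 50% in size.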 Particulars: LYMP2-026 lymphoblastoid cell viability, qHTS; series mostly up to 92.2 µM; activity change, negative = cytotoxic: at the top concentration. The method in brief:
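Luminescent ATP signal (CellTiter-Glo, 30 min room temperature) measures viable lymphoblastoid cells after 24 hr compound treatment at 37 C. Decreased ATP reflects acute toxicity; AC50 values come from Hill-equation modeling.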
For `Cc1cc(C)cc(N)c1`, the “activity change, negative = cytotoxic” value is -6.89% (inactive).

Take `Cc1ccc(C)cc1`: the “activity change, negative = cytotoxic” value was 0.606% (inactive).

On to `c1ccc2c(c1)ccc1ncccc12`, for which the “activity change, negative = cytotoxic” value is 7.45% (inactive).

Consider `O=C(O)CCSSCCC(=O)O`, for which the “activity change, negative = cytotoxic” value was -1.36% (inactive).

Take `CC(CCl)OC(C)CCl` (stereo unspecified): the “activity change, negative = cytotoxic” value was 2.96% (inactive).

As to `CCCC(Cl)CCCC(Cl)CCC(Cl)CCC(Cl)CCC(Cl)CCCC(Cl)CCC` (stereo unspecified), the “activity change, negative = cytotoxic” value was -3.85% (inactive).

As to `CC(=O)Nc1ccc(N)cc1`, the “activity change, negative = cytotoxic” value was 3.05% (inactive).

In the case of `Nc1cc(S(=O)(=O)O)ccc1O`, the “activity change, negative = cytotoxic” value was 6.79% (inactive).

For the compound `Nc1cccc(S(=O)(=O)O)c1`, the “activity change, negative = cytotoxic” value is 3.31% (inactive).

For `Cc1ccc2oc(=O)ccc2c1`, the “activity change, negative = cytotoxic” value is 1.16% (inactive).

For the compound `NC(=O)c1cccc([N+](=O)[O-])c1`, the “activity change, negative = cytotoxic” value was -8.7% (inactive).

On to `Nc1ccc(Cl)cc1[N+](=O)[O-]`, for which the “activity change, negative = cytotoxic” value was -5.17% (inactive).

Take `Nc1cccc([N+](=O)[O-])c1`: the “activity change, negative = cytotoxic” value is 8.06% (inactive).

With `Oc1c(Cl)ccc(Cl)c1Cl`, the “activity change, negative = cytotoxic” value is -5.01% (inactive).

For the compound `C[C@@H]1CC2(OC3C[C@@]4(C)C5=CC[C@H]6C(C)(C)C(O[C@@H]7OC[C@@H](O)[C@H](O)[C@H]7O)CC[C@@]67C[C@@]57CC[C@]4(C)C31)OC(O)C1(C)OC21` (stereo partly specified), the “activity change, negative = cytotoxic” value is -13.7% (inactive).

In the case of `Cc1ccc(N(C)C)cc1`, the “activity change, negative = cytotoxic” value was 3% (inactive).

In the case of `C1COC1`, the “activity change, negative = cytotoxic” value is 4.87% (inactive).

Turning to `Cc1cccc([N+](=O)[O-])c1C(=O)O`, the “activity change, negative = cytotoxic” value was 1.74% (inactive).

For the compound `BrC(Br)C(Br)Br`, the “activity change, negative = cytotoxic” value is -0.36% (inactive).

`c1ccsc1`: the “activity change, negative = cytotoxic” value was 8.57% (inactive).

With `ClCCl`, the “activity change, negative = cytotoxic” value is -2.55% (inactive).

For the compound `Nc1ccc(F)cc1F`, the “activity change, negative = cytotoxic” value was 0.533% (inactive).

Regarding `CCC(C)(C)C(=O)O`, the “activity change, negative = cytotoxic” value is 0.776% (inactive).

Regarding `CC(N)CN` (stereo unspecified), the “activity change, negative = cytotoxic” value is 1.4% (inactive).

For the compound `COc1ccc(OC)cc1`, the “activity change, negative = cytotoxic” value was 0.272% (inactive).

`C1CCC2OC2C1` (stereo unspecified): the “activity change, negative = cytotoxic” value was 3.29% (inactive).

For `Cc1ccc2cccnc2c1`, the “activity change, negative = cytotoxic” value was -3.8% (inactive).

Regarding `CCOc1cc(OCC)c(C(C)=O)cc1OCC`, the “activity change, negative = cytotoxic” value is 6.51% (inactive).

Turning to `CCN(Cc1ccccc1)c1ccccc1`, the “activity change, negative = cytotoxic” value is -6.66% (inactive).

For the compound `CC(C)=C1CCC(C)CC1=O` (stereo unspecified), the “activity change, negative = cytotoxic” value was 2.32% (inactive).

As for `CNC(=O)N(c1ccccc1)c1ccccc1`, the “activity change, negative = cytotoxic” value was 4.22% (inactive).

With `OCCO`, the “activity change, negative = cytotoxic” value was -0.0885% (inactive).

Consider `CC(C)(O)CCC(C)(C)O`, for which the “activity change, negative = cytotoxic” value was 4.11% (inactive).

For `Cc1cccc(C(=O)O)c1`, the “activity change, negative = cytotoxic” value is 0.468% (inactive).

Consider `Cc1cccc(C)c1O`, for which the “activity change, negative = cytotoxic” value was -1.65% (inactive).

Regarding `CC(C)c1ccccc1`, the “activity change, negative = cytotoxic” value was 0.573% (inactive).

A further assay in a line: Cell Viability - LYMP1-002 - Assay at 24 hr (AID 993). Note: % is set by controls: 0 for no effect and ±100 for the full control effect. The note with it: LYMP1-002 lymphoblastoid cells viability; series mostly up to 92.2 µM; activity change, negative = cytotoxicity: at the top concentration. The method in brief: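 Cells plated 2500/well, 5 hr 37 C; compounds added, 24 hr 37 C; CellTiter-Glo added, 30 min RT; luminescence read. Tetraoctylammonium bromide positive control. Hill-equation AC50.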
With `Cc1cc(C)cc(N)c1`, the “activity change, negative = cytotoxicity” value was -3.38% (inactive).

For the compound `Cc1ccc(C)cc1`, the “activity change, negative = cytotoxicity” value is -0.219% (inactive).

Consider `c1ccc2c(c1)ccc1ncccc12`, for which the “activity change, negative = cytotoxicity” value was -3.97% (inactive).

In the case of `O=C(O)CCSSCCC(=O)O`, the “activity change, negative = cytotoxicity” value is 4.89% (inactive).

`CC(CCl)OC(C)CCl` (stereo unspecified): the “activity change, negative = cytotoxicity” value was 2.65% (inactive).

On to `CCCC(Cl)CCCC(Cl)CCC(Cl)CCC(Cl)CCC(Cl)CCCC(Cl)CCC` (stereo unspecified), for which the “activity change, negative = cytotoxicity” value is -1.73% (inactive).

Regarding `CC(=O)Nc1ccc(N)cc1`, the “activity change, negative = cytotoxicity” value was 7.42% (inactive).

Take `Nc1cc(S(=O)(=O)O)ccc1O`: the “activity change, negative = cytotoxicity” value was 1.15% (inactive).

Take `Cc1ccc2oc(=O)ccc2c1`: the “activity change, negative = cytotoxicity” value is 4.77% (inactive).

As to `NC(=O)c1cccc([N+](=O)[O-])c1`, the “activity change, negative = cytotoxicity” value was -2.77% (inactive).

With `Nc1cccc([N+](=O)[O-])c1`, the “activity change, negative = cytotoxicity” value is -1.72% (inactive).

For the compound `Oc1c(Cl)ccc(Cl)c1Cl`, the “activity change, negative = cytotoxicity” value is 0.0841% (inactive).

Take `C[C@@H]1CC2(OC3C[C@@]4(C)C5=CC[C@H]6C(C)(C)C(O[C@@H]7OC[C@@H](O)[C@H](O)[C@H]7O)CC[C@@]67C[C@@]57CC[C@]4(C)C31)OC(O)C1(C)OC21` (stereo partly specified): the “activity change, negative = cytotoxicity” value was -0.582% (inactive).

For the compound `Cc1ccc(N(C)C)cc1`, the “activity change, negative = cytotoxicity” value was -1.06% (inactive).

With `C1COC1`, the “activity change, negative = cytotoxicity” value was 6.68% (inactive).

As to `O=C1CCCCC1`, the “activity change, negative = cytotoxicity” value was -0.419% (inactive).

Regarding `Cc1cccc([N+](=O)[O-])c1C(=O)O`, the “activity change, negative = cytotoxicity” value is -0.63% (inactive).

For the compound `BrC(Br)C(Br)Br`, the “activity change, negative = cytotoxicity” value was 4.55% (inactive).

In the case of `c1ccsc1`, the “activity change, negative = cytotoxicity” value was 0.774% (inactive).

For the compound `ClCCl`, the “activity change, negative = cytotoxicity” value is 5.67% (inactive).

For `Nc1ccc(F)cc1F`, the “activity change, negative = cytotoxicity” value was 6.49% (inactive).

As to `CCC(C)(C)C(=O)O`, the “activity change, negative = cytotoxicity” value was -2.33% (inactive).

Consider `COc1ccc(OC)cc1`, for which the “activity change, negative = cytotoxicity” value is -3.27% (inactive).

For `C1CCC2OC2C1` (stereo unspecified), the “activity change, negative = cytotoxicity” value was 7.86% (inactive).

As to `Cc1ccc2cccnc2c1`, the “activity change, negative = cytotoxicity” value was 5.82% (inactive).

For the compound `CCOc1cc(OCC)c(C(C)=O)cc1OCC`, the “activity change, negative = cytotoxicity” value is 4.46% (inactive).

Turning to `CCN(Cc1ccccc1)c1ccccc1`, the “activity change, negative = cytotoxicity” value is 6.72% (inactive).

Turning to `O=C1NC(=O)c2cc([N+](=O)[O-])ccc21`, the “activity change, negative = cytotoxicity” value was 1.73% (inactive).

Regarding `CC(C)=C1CCC(C)CC1=O` (stereo unspecified), the “activity change, negative = cytotoxicity” value was 1.08% (inactive).

Consider `CNC(=O)N(c1ccccc1)c1ccccc1`, for which the “activity change, negative = cytotoxicity” value is -1.01% (inactive).

As to `OCCO`, the “activity change, negative = cytotoxicity” value was 4.55% (inactive).

On to `CC(C)(O)CCC(C)(C)O`, for which the “activity change, negative = cytotoxicity” value is -0.976% (inactive).

As for `Cc1cccc(C(=O)O)c1`, the “activity change, negative = cytotoxicity” value is -4.29% (inactive).

Turning to `Cc1cccc(C)c1O`, the “activity change, negative = cytotoxicity” value was -3.47% (inactive).

Take `CC(C)c1ccccc1`: the “activity change, negative = cytotoxicity” value is 3.56% (inactive).

Another assay is described as follows: Cell Viability - LYMP1-002 - Assay at 40 hr (AID 994).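 Note: 0% = DMSO only and full inhibition = 92 µM tetraoctylammonium bromide; nearly all actives have a fitted effect of over 60% in size.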 The note with it: LYMP1-002 lymphoblastoid cell viability; series mostly up to 92.2 µM; viability change, negative = cytotoxic: at the top concentration. Put shortly: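 Luminescent ATP signal served as the viability readout, with decreases taken as toxicity. Cells were treated with compounds across a concentration range for 40 hours at 37 C, and AC50 values came from standard Hill modeling.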
On to `Cc1cc(C)cc(N)c1`, for which the “viability change, negative = cytotoxic” value is -3.52% (inactive).

`Cc1ccc(C)cc1`: the “viability change, negative = cytotoxic” value was 4.28% (inactive).

Turning to `c1ccc2c(c1)ccc1ncccc12`, the “viability change, negative = cytotoxic” value was -9.12% (inactive).

Consider `O=C(O)CCSSCCC(=O)O`, for which the “viability change, negative = cytotoxic” value was -7.23% (inactive).

For the compound `CCCC(Cl)CCCC(Cl)CCC(Cl)CCC(Cl)CCC(Cl)CCCC(Cl)CCC` (stereo unspecified), the “viability change, negative = cytotoxic” value is -7.52% (inactive).

Turning to `CC(=O)Nc1ccc(N)cc1`, the “viability change, negative = cytotoxic” value was -3.99% (inactive).

`Nc1cc(S(=O)(=O)O)ccc1O`: the “viability change, negative = cytotoxic” value is -1.25% (inactive).

As to `Nc1cccc(S(=O)(=O)O)c1`, the “viability change, negative = cytotoxic” value was 4.52% (inactive).

As for `NC(=O)c1cccc([N+](=O)[O-])c1`, the “viability change, negative = cytotoxic” value was -4.6% (inactive).

Turning to `Nc1ccc(Cl)cc1[N+](=O)[O-]`, the “viability change, negative = cytotoxic” value was -2.53% (inactive).

Consider `C[C@@H]1CC2(OC3C[C@@]4(C)C5=CC[C@H]6C(C)(C)C(O[C@@H]7OC[C@@H](O)[C@H](O)[C@H]7O)CC[C@@]67C[C@@]57CC[C@]4(C)C31)OC(O)C1(C)OC21` (stereo partly specified), for which the “viability change, negative = cytotoxic” value is -16.5% (inactive).

As for `Cc1ccc(N(C)C)cc1`, the “viability change, negative = cytotoxic” value was -0.269% (inactive).

Take `C1COC1`: the “viability change, negative = cytotoxic” value is -5.12% (inactive).

On to `O=C1CCCCC1`, for which the “viability change, negative = cytotoxic” value was -7.85% (inactive).

With `BrC(Br)C(Br)Br`, the “viability change, negative = cytotoxic” value was -4.1% (inactive).

As to `c1ccsc1`, the “viability change, negative = cytotoxic” value is -5.89% (inactive).

For the compound `ClCCl`, the “viability change, negative = cytotoxic” value is 2.14% (inactive).

As for `Nc1ccc(F)cc1F`, the “viability change, negative = cytotoxic” value is 0.0289% (inactive).

Regarding `CCC(C)(C)C(=O)O`, the “viability change, negative = cytotoxic” value is -2.39% (inactive).

For `C1CCC2OC2C1` (stereo unspecified), the “viability change, negative = cytotoxic” value is 3.44% (inactive).

`Cc1ccc2cccnc2c1`: the “viability change, negative = cytotoxic” value is 5.15% (inactive).

For the compound `CCOc1cc(OCC)c(C(C)=O)cc1OCC`, the “viability change, negative = cytotoxic” value was -11.9% (inactive).

With `CCN(Cc1ccccc1)c1ccccc1`, the “viability change, negative = cytotoxic” value was -3.36% (inactive).

`O=C1NC(=O)c2cc([N+](=O)[O-])ccc21`: the “viability change, negative = cytotoxic” value is -4.62% (inactive).

Turning to `CNC(=O)N(c1ccccc1)c1ccccc1`, the “viability change, negative = cytotoxic” value is -1.06% (inactive).

As to `OCCO`, the “viability change, negative = cytotoxic” value is 8.67% (inactive).

As to `CC(C)(O)CCC(C)(C)O`, the “viability change, negative = cytotoxic” value was -7.55% (inactive).

As for `Cc1cccc(C(=O)O)c1`, the “viability change, negative = cytotoxic” value was 4.1% (inactive).

With `Cc1cccc(C)c1O`, the “viability change, negative = cytotoxic” value is -6.91% (inactive).

Take `CC(C)c1ccccc1`: the “viability change, negative = cytotoxic” value was -0.176% (inactive).
